# Screening results deposited in PubChem by National Center for Advancing Translational Sciences (NCATS).
# Shown are actives, neighbours in structure and some others; about 2.8% of the full set was active somewhere.
# KDM5B inh = Primary screen for KDM5B Histone Demethylases FDH-coupled qHTS; actives 2.6% (n = 220,000); Potency, µM (doses to about 57.7 µM), usual class: inhibitors; AID 1347165, 2019; Lysine-specific demethylase 5B (Homo sapiens), Q9UGL1; KDM5B demethylase, FDH-coupled NADH fluorescence (FDH is formaldehyde dehydrogenase); note: potency is the fitted concentration of half-maximal effect; 0% is about no effect; nearly all actives have a fitted effect of over 70% in size
#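 qHTS format, multiple compound concentrations. Buffer 50 mM HEPES pH 7.5/0.01% Tween-20; 200 nM KDM5BΔAP final; 10 min compound preincubation; substrate-mix levels 12.5 µM peptide, 25 µM α-KG, 0.25 mM NAD⁺; 30 min RT; ΔRFU.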
# SNCA expr inhib = Primary qHTS assay for inhibitors of alpha-synuclein gene (SNCA) expression; Potency, µM (titrated, usually from 57.2 µM), for inactives: at the highest dose activity change, negative = inhibition, actives largely listed as inhibitors; HEK-293 SNCA-luciferase knock-in, luminescence, 24 h; actives 0.17% (n = 140,000);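 note: potency is the fitted concentration of half-maximal effect; plate controls were DMSO cells for no effect and cell-free wells for full effect; nearly all actives have a fitted effect of over 45% in size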
# IP6K1 inh = Primary qHTS assay for small molecule inhibitors of Inositol hexaphosphate kinase 1 (IP6K1) | Inositol hexakisphosphate kinase 1 (Homo sapiens), Q92551 | IP6K1 kinase, ADP-Glo luminescence, 2 h; hits give low values | activity change, % (series mostly up to about 58 µM) | actives 0.81% (n = 140,000) | AID 1645851, 2021; in the data active = activity change below about -25%; note: % is set by controls: 0 for no effect and ±100 for the full control effect
#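 ADP-Glo luminescence measures ADP made by human IP6K1 during a 2 h RT reaction with ATP/IP6 (mix at 1.3 mM/130 uM); top library doses 57.5 and 19.1 uM final.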
# SNCA viab count = GF-AFC viability counterscreen for inhibitors of alpha-synuclein gene (SNCA) expression | HEK-293-SNCA-luc viability, GF-AFC fluorescence, 24 h | Potency, µM (titrated, usually from 57.1 µM), inactives show top-dose activity change, negative = cytotoxicity, hits mostly cytotoxic | actives 0.12% (n = 150,000);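 note: potency is the fitted concentration of half-maximal effect; 0% = DMSO-treated cells and -100% = medium-only wells without cells; nearly all actives have a fitted effect of over 30% in size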
#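 HEK-293-SNCA-luc cells (1500/well) plated 24 h, then exposed 24 h to a dilution series; GF-AFC added 30 min at 37C, fluorescence 405/540 nm; normalised to medium-only and DMSO wells, Hill fit.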
# IP6K1 conf = Confirmatory qHTS assay for small molecule inhibitors of Inositol hexaphosphate kinase 1 (IP6K1); shares compounds with IP6K1 inh; recombinant IP6K1 kinase, ADP-Glo luminescence, 2 h; Potency, µM (series often up to 49 µM), inactives show top-dose activity change, negative = inhibition, actives largely listed as inhibitors; actives 13% (n = 1,200); AID 1645852, 2021; note: potency is the fitted concentration of half-maximal effect; % is set by controls: 0 for no effect and ±100 for the full control effect; nearly all actives have a fitted effect of over 65% in size
# Starred values were filed as active, the others as inactive; i = inactive; ? = inconclusive; · = no result shown; ! = not active in a repeat; [ ] = remark or other dose. Unless noted, calls come from the whole dose curve; as a rule, active = well fitted curve in the direction sought with a large enough effect; inconclusive = small, poorly fitted or top-dose-only effect, or another doubt; inactive = no such curve, though single readings can be large; an effect the other way counts as inactive or inconclusive.
SMILES,KDM5B inh,SNCA expr inhib,IP6K1 inh,SNCA viab count,IP6K1 conf
O=C(NCc1ccccc1)N1CCC2(CC1)N(Cc1cccc(F)c1)C(=O)CS2=O (stereo not drawn),·,-1%,-12,3%,·
CC1(C(=O)NCC2CC2)CCCc2cnc(Nc3ccccc3)nc21 (stereo not drawn),i,?,-8,-26%[87.6 µM],·
CNC(=O)CCn1ncc2cc(OC3CCc4cccc(-c5ccccc5F)c43)ccc21 (stereo not drawn),i,?,-7,?,·
NC(=O)N1CCC(CC(=O)N2CCC(C3c4ncc(Br)cc4CCc4cc(Cl)cc(Br)c43)CC2)CC1 (stereo not drawn),·,·,-40*,?,?
CCOC(=O)c1csc(Nc2ccc(Cl)cc2)n1,·,·,-27*,-12%,?
O=C(CCS(=O)CCC(=O)NCCc1ccccc1)NCCc1ccccc1,i,·,·,·,·
CCCNC(=O)CCCN1C(=O)CCn2nc(-c3cccn3C)cc21,i,-5%,1,14%,·
Cc1cccc(Nc2c3c(nc4nncn24)CCC3)c1C,i,48%,-27*,-9%,-3%
COCC1CCN(c2ccc(-c3nc(CCCc4ccccc4)no3)cn2)C1 (stereo not drawn),35µM*,92%,-33*,-4%,-12%
CC#CCn1cc2c3c(cccc31)[C@H](CC(C)C)N[C@H](C(=O)N1CCN(C)CC1)C2,?,-11%[87.6 µM],-2,-1%[87.6 µM],·
Cc1cccc(-c2nc3ccc(C(=O)NCc4ccccc4F)cc3o2)n1,·,48%[87.6 µM],10,4%[87.6 µM],·
Cc1nn(-c2ccccc2)c(OC(=O)c2ccccc2)c1S(=O)(=O)c1ccccc1,?,-18%,-33*,9%,46%
Cc1cc(SCC(=O)NCC(=O)N(C)C)nc2c(C)cccc12,i,·,·,·,·
Cc1c(CN(C)CC2(O)CCCN(Cc3ccc(C(C)C)cc3)C2=O)cnn1C (stereo not drawn),i,-6%,-37*,3%,-6%
COc1ccc(CN2C[C@H]3CN(Cc4cnn(C)c4)CCN3C2=O)cc1,?,-6%[87.6 µM],-30*,9%[87.6 µM],?
Cc1ccc(CNC(=O)c2c(Nc3ccccc3C)sc(C(=O)c3ccc(F)cc3)c2N)cc1,?,?,-26*,?,1%
O=S(=O)(c1ccc(-c2cc(C(F)(F)F)on2)s1)N1CCN(c2cccc(Cl)c2)CC1,i,-13%,-33*,-9%,61%
O=C(Nc1ccc(N2CCC(N3CCCCC3)CC2)c(C(=O)O)c1)c1ccc(Br)cc1,?,42%,-29*,9%,?
Nc1nc(Nc2cccc(Cl)c2)sc1C(=O)c1ccc(F)cc1,i,-13%,-27*,2%,-30%
O=C(Nc1ccccc1Cl)c1cc(S(=O)(=O)N2CCC3(CC2)OCCO3)ccc1F,i,-3%,-35*,5%,?
Cc1ccc(C(=O)N2CCC3(CC2)CC(N(Cc2ccc(F)cc2)C2CC2)CCO3)cc1 (stereo not drawn),i,-7%,-16,-5%,·
Cc1cccc(C)c1OCc1nnc(NC(=O)Nc2ccc(F)cc2)s1,i,·,·,·,·
CCOC(=O)N1CCC2(CC1)N=C(CCC(C)C)NC2=O,i,?,11,3%,·
Cc1ccc(C(C(=O)N2CCC(Cc3noc(C)n3)CC2)N(C)C)cc1 (stereo not drawn),i,19%,-27*,0%,3%
Cn1cccc1C(=O)NCc1nnc2ccc(-c3ccccc3)nn12,i,10%,3,3%,·
SMILES,KDM5B inh,SNCA expr inhib,IP6K1 inh,SNCA viab count,IP6K1 conf
CNC(=O)c1cccc(-c2cnc(Nc3ccc(F)c(Cl)c3)c3c2CCO3)c1,35µM*,54%[87.6 µM],-18,?,·
Cc1ccc(Nc2cc(C)nc3c(C)cc(C)c([N+](=O)[O-])c23)cc1,i,·,·,·,·
COc1ccc2c(c1)CCN=C2C[C@H]1CN(C(=O)c2ccc(F)cc2)CC[C@H]1CC(=O)O,?,-22%[87.6 µM],-4,2%[87.6 µM],·
CN(C)C(=O)N1C2CCC1CN(c1ccc(C(F)(F)F)cc1)C2,i,?,-27*,-11%,?
CC1=CC(C)C(COC(=O)C[N+]2(C)CCOCC2)C(C)C1 (stereo not drawn),i,·,·,·,·
Cc1cc(F)c(C(=O)Nc2cccc(-c3nncn3C(C)C)n2)cc1-n1cnc(C2CC2)c1,·,·,-35*,?,?
CCOc1ccc(NC(=O)c2cc(-c3ccc[nH]3)n[nH]2)cc1,i,13%,15,-11%,-4%
O=C(O)CNCc1cccc2ccccc12,i,·,·,·,·
O=C1C(N2CCN(Cc3ccc[nH]3)CC2)CCN1Cc1ccccn1 (stereo not drawn),?,12%,8,-2%,-6%
O=C(CCCCn1c(=O)c2ccccc2n(Cc2cccc(Cl)c2)c1=O)NCc1ccc2c(c1)OCO2,i,25%,-28*,5%,-7%
O=C1CSc2ccc(C(=O)NN(c3ccccc3)c3ccccc3)cc2N1,i,·,·,·,·
COc1ccc(/C=C\C(=O)Nc2cccc3cccnc23)cc1OC,i,·,·,·,·
Cc1cc(C)c2nc(C)cc(Nc3cccc(C(=O)O)c3)c2c1,?,1%,-25*,?,-8%
CC(=O)c1ccc(S(=O)(=O)N2CCN(C(=O)CN3CCC(C)CC3)CC2)cc1,i,·,·,·,·
c1ccc(C2=Nn3c(nnc3-c3ccncc3)SC2)cc1,·,·,·,·,18%
CCC(=O)NC[C@H]1Cn2c(-c3ccc4c(c3)OCO4)cnc2CO1,?,-2%[87.6 µM],-1,7%[87.6 µM],·
Cc1nn(CC(O)COc2ccc(Oc3ccccc3)cc2)c(=O)c2ccccc12 (stereo not drawn),i,·,·,·,·
COc1ccc(CCCc2nnc(SCC(=O)Nc3cccc(C)c3)o2)cc1,?,-11%,-33*,-3%,-13%
NC(=O)Cc1c[nH]c2ncc(-c3ccc(Oc4ccccc4)cc3)cc12,?,-15%[87.6 µM],-42*,-13%[87.6 µM],?
COc1ccc(C2=NS(=O)(=O)N(C)C(C(=O)NCc3ccccc3)=C2)cc1OC,i,38%,-26*,4%,-12%
COc1cc(OC)cc(C(=O)Nc2cc(-c3nc4ccccc4[nH]3)ccc2C)c1,?,-9%,-25*,?,14%
CN(C)c1ncnc2scc(-c3ccc(F)cc3)c12,i,·,·,·,·
CCOC(=O)c1cccc(NC(=O)N2Cc3ccccc3Oc3ncccc32)c1,?,-9%,-33*,?,-21%
CC(=O)c1cccc(Nc2ncnc3c2cnn3C)c1,i,55%,-38*,-6%,?
COc1cc2c(cc1OC)C(C[C@H]1CN(S(=O)(=O)c3ccc(F)cc3)CC[C@H]1CC(=O)O)=NCC2,i,3%,5,25%,·
CCC(CNC(=O)c1ccc2c(c1)NC(=O)CS2)c1ccccc1 (stereo not drawn),i,·,·,·,·
